Usually inhibition stands for the relative decrease from the control value, in per cent.

The list shows a part of the results. Activity calls are given as the source filed them.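 Rule for the calls: active = average inhibition over replicates above about 50%, so the earlier screening hit is confirmed (limit read from the data); inactive = the rest, counted as false positives.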

For the assay, the target named is Ubiquitin carboxyl-terminal hydrolase isozyme L5 (Homo sapiens) (UniProt Q9Y5K5). Kind of assay: retest of human UCH37 deubiquitinase inhibitors, confirmation, biochemical, Ub-AMC cleavage rate, fluorescence (AID 624100).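 Note: based on cleavage rate fitted by regression over a 30 min kinetic read; 0% = proteasome plus Ub-AMC and 100% = Ub-AMC without proteasome.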 To be noted: Proteasome-bound UCH37, Ub-AMC cleavage fluorescence; at 20 µM; active compounds read high.
Sequence of Ubiquitin carboxyl-terminal hydrolase isozyme L5 (Homo sapiens) (Q9Y5K5 whole entry, looked up): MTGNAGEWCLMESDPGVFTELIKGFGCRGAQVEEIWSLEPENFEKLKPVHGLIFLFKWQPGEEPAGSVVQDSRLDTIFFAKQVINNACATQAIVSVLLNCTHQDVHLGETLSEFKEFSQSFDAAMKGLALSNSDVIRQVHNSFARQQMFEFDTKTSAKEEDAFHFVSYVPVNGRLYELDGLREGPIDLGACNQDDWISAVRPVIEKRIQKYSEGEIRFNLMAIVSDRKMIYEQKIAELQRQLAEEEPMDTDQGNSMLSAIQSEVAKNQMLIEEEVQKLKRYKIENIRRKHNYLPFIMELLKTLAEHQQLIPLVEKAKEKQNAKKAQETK
Consider `COc1cc(NC(=O)COC(=O)c2ccc([N+](=O)[O-])s2)cc(OC)c1OC`, for which the inhibition is 14.6% (inactive).

As for `CC(C)NC(=O)/C(C#N)=C\c1ccc(N(C)C)c(Br)c1`, the inhibition was 9.32% (inactive).

With `Cn1ccc(=Nc2ccc(NC(=O)c3ccc(N=c4ccn(C)c5ccc([N+](=O)[O-])cc45)cc3)cc2)cc1`, the inhibition was 71.3% (active).

For `COc1cccc(C2/C(=C(/O)c3ccc(F)cc3)C(=O)C(=O)N2CCN(C)C)c1` (stereo not given), the inhibition was 12.7% (inactive).

For `COC1=C(N2CCOCC2)C(=O)c2ccccc2C1=O`, the inhibition was 12.6% (inactive).

For the molecule `COCCN1C=C2C(=O)C(C)(OC(=O)C3CCCC3)C(=O)C=C2C=C1c1ccsc1` (stereo not given), the inhibition is 24.9% (inactive).

`CC1CCCN(C(=O)c2ccc3c(c2)C(=O)N(CCC2=CCCCC2)C3=O)C1` (stereo not given): the inhibition is 61% (active).

Turning to `O=C(NC1CCCC1)C(c1ccc(N2CCOCC2)cc1)N(C(=O)c1ccco1)c1ccccc1F` (stereo not given), the inhibition is 4.55% (inactive).

Turning to `Cc1[nH][nH]c(=O)c1C(c1ccc(-c2ccc(Cl)cc2)o1)c1c(C)[nH][nH]c1=O`, the inhibition is 6.33% (inactive).

For the molecule `Cc1ccc(Nc2cc(C)nc3c(C)ccc([N+](=O)[O-])c23)cc1`, the inhibition was 0.827% (inactive).
